IMPase inh: cell-permeable inhibitors of inositol monophosphatase (IMPase); inhibition (IP1 accumulation), % at 46.1 µM; CHO-M1 cells, IP1 accumulation, HTRF TR-FRET ratio; P97697; 120,000 tested, under 10 active; active = well fitted curve in the direction sought with a large enough effect in the signal ratio, not every such curve was filed as active; inconclusive = small, poorly fitted or top-dose-only effect, or a change in a side signal; inactive = no such curve, though single readings can be large or run the other way; the % refers to the signal ratio;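 note: cells stimulated with carbachol in lithium chloride buffer; plate controls were DMSO basal wells for no effect and reference inhibitor wells for full effect; higher means more IMPase inhibition seen as more IP1 and lower FRET ratio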
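Cellular IMPase inhibition is scored as a rise in cytosolic IP1, detected by competitive TR-FRET between d2-labelled IP1 and a europium anti-IP1 antibody. M1-expressing CHO cells were stimulated with carbachol for 30 min at 37C, with lithium (50 mM LiCl) present in the buffer.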
ALDH1A1 block: ALDH1A1 (human) enzyme inhibition | Purified ALDH1A1, NADH fluorescence, propionaldehyde substrate | Potency, µM (doses to about 75.3 µM), inactives show at the top dose activity, negative = inhibition, most hits filed as inhibitors | 220,000 compounds, 7.3% hits | AID 1030;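 note: potency is the fitted concentration of half-maximal effect; plate controls were no enzyme wells and a reference inhibitor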
Target sequence (P00352 whole entry, looked up): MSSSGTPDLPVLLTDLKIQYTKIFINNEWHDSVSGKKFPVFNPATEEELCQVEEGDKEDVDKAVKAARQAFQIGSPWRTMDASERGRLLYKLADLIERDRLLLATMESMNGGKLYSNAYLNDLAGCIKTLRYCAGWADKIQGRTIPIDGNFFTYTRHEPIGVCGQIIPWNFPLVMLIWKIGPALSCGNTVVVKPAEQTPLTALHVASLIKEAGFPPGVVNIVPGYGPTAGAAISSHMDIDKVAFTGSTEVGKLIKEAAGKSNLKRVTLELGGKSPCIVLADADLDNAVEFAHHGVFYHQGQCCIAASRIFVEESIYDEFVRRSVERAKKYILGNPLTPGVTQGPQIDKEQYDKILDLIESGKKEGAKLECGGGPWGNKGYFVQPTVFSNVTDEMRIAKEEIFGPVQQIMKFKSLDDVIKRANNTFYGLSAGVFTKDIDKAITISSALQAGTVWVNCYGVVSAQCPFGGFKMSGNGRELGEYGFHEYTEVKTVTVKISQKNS
HPGD block: blocks human HPGD enzyme activity. AID 894. Potency, µM, for the others: at the highest dose activity change, negative = inhibition, most hits filed as inhibitors. 150,000 compounds, 4.3% hits. purified HPGD, NADH fluorescence kinetic, PGE2 substrate. P15428; note: potency is the fitted concentration of half-maximal effect
Target sequence (P15428 whole entry, looked up): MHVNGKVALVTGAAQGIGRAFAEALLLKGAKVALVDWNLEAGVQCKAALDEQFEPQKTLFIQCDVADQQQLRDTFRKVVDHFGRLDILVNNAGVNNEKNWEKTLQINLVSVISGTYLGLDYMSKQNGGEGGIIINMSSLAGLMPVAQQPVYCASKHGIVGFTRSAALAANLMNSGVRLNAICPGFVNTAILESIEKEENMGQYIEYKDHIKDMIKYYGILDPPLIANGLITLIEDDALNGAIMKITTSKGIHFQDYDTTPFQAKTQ
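NADH formation kinetics: reaction with 30 uM PGE2 and 1 mM NAD+ (final), 20 nM enzyme, Tris-HCl pH 8 with Tween 20, after 15 min compound preincubation at room temperature. Fluorescence change, last versus first of five reads.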
IMPase Li inh: membrane-permeable IMPase blocker, potentiated with lithium. AID 1457. 210,000 compounds, 0.35% hits. Potency, µM (top dose mostly 59.4 µM), for the others: top-dose activity, negative = IMPase inhibition, actives largely listed as inhibitors. CHO-M1 cells, IP1 TR-FRET (IP-One), carbachol + lithium; active = well fitted curve in the direction sought with a large enough effect; inconclusive = small, poorly fitted or top-dose-only effect, or another doubt; inactive = no such curve, though single readings can be large; an effect the other way counts as inactive or inconclusive;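 note: IP1 builds up when IMPase is blocked and the TR-FRET signal falls; potency is the fitted concentration of half-maximal effect; plate controls were basal vehicle for no effect and high inhibitor control for full effect; nearly all actives have a fitted effect of over 50% in size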
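Lithium-sensitised IP1 accumulation assay; M1-expressing CHO cells treated 30 min at 37C with compound. Competitive antibody detection by time-resolved FRET followed a 10 min room-temperature lysis step.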
PNC assembly inh: blocks assembly of the perinucleolar compartment. activity change (PNC), negative = inhibition, % at 10 µM. PC3M PTB-GFP, PNC prevalence imaging, 16 h; hits give low values. 140,000 compounds, 3.1% hits;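 active = readout at or below -70, meaning at least 70% loss of cells showing the perinucleolar compartment, a nuclear body marking cancer cells; inconclusive = readout between -30 and a set limit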;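 note: plate controls were DMSO wells for no effect and camptothecin positive control wells for full effect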
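Read-out is percentage of cells bearing a perinucleolar compartment, from automated 20x imaging of fixed, Hoechst-stained PC3M PTB-GFP cells. Cells were seeded 4 h, then exposed 16 h to compound (23 nl of library stock) in duplicate plates.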
NPSR antag: antagonists of human neuropeptide S receptor cAMP signaling; Q6W5P4; Potency, µM (series often up to 38.3 µM), for the others: at the top dose activity change, negative = inhibition, actives largely listed as inhibitors; 220,000 compounds, 1% hits; CHO-NPSR cells, cAMP TR-FRET, antagonist mode; active = well fitted curve in the direction sought with a large enough effect; inconclusive = small, poorly fitted or top-dose-only effect, or another doubt; inactive = no such curve, though single readings can be large; an effect the other way counts as inactive or inconclusive; note: potency is the fitted concentration of half-maximal effect; nearly all actives have a fitted effect of over 50% in size
The depositor's hits bear a star; ? = inconclusive; / = no result shown; [ ] = remark or other dose. A selection: hits, their analogues and other compounds. The true share with any hit is near 11%. Unless noted, calls come from the whole dose curve; as a rule, active = well fitted inhibition curve with a large enough effect (not every such curve was filed as active); inconclusive = small, poorly fitted or top-dose-only effect, or another doubt; inactive = no such curve, though single readings can be large or run the other way. Unless noted, % is set by controls: 0 for no effect and ±100 for the full control effect.

SMILES	IMPase inh	ALDH1A1 block	HPGD block	IMPase Li inh	PNC assembly inh	NPSR antag
CCOC(=O)N1CCN(C(=O)CCCn2c(=O)[nH]c3ccccc3c2=O)CC1	2	-2%	-12%	-2%[38.3 µM]	?	-23%[46.1 µM]
CC(C)(C)c1ccc(/C([O-])=C(/C(=S)NCc2ccco2)[n+]2ccccc2)cc1	?	10µM*	-22%	?	34	?
CC(=O)Nc1ccc(S(=O)(=O)NCC(=O)OCC(=O)N2CCCc3ccccc32)cc1	/	-8%	0%	0%	-100*	12%
CC1=CC(C)(C)Nc2ccc(OC(=O)CN3C(=O)c4cccc5cccc(c45)C3=O)cc21	8	11µM*	-21%	32%[38.3 µM]	40	1%[46.1 µM]
O=C(Cc1ccccc1)NC1CCN(Cc2ccccc2)CC1	/	13%	/	4%	/	11%
CC(C)C(c1nnnn1C1CCCC1)N1CCCc2ccccc21 (stereo not given)	-6	?	-17%	14%	-100*	?
S=c1[nH]nc(-c2ccc3ccccc3n2)n1-c1ccccc1Cl	/	-6%	10µM*	-7%	1	-44%
Cc1cc(C)c(S(=O)(=O)N2CCN=C2c2ccccc2)cc1C	0	-13%	-5%	6%[38.3 µM]	36	-6%[46.1 µM]
CCc1cc2c(=O)c(-c3cnn(-c4ccccc4)c3)c(C)oc2c(CN2CCCCC2)c1O	3	?	?	13%[38.3 µM]	9	?
CCc1nnc(NC(=O)c2cc(S(=O)(=O)N3CCCCC3)ccc2N2CCOCC2)s1	/	-4%	/	-5%	/	-13%
CCN(C(=O)c1ccc(Cl)c([N+](=O)[O-])c1)c1ccccc1	/	13µM*	/	-10%	/	-19%
CN(C)CCCNC(=O)c1cc(Br)ccc1Cl	-5	0%	-10%	28%[38.3 µM]	58	-1%[46.1 µM]
COc1ccc(-n2nnc3c(SCc4ccccc4)ncnc32)cc1	7	13µM*	16µM*	22%[38.3 µM]	-15	-27%[46.1 µM]
CCN(CC)CCNc1nc2c(c(=O)[nH]c(=O)n2C)n1CC(O)COc1ccc(Cl)cc1Cl (stereo not given)	2	-1%	-20%	-12%[38.3 µM]	-84*	7%[46.1 µM]
O=C1CCCc2c1sc1nc3n(c(=O)c21)CCCCC3	0	?	-18%	-3%[38.3 µM]	-26	-5%[46.1 µM]
CN1CCC(N(C)CC(C)(C)NS(=O)(=O)c2ccccc2)CC1	/	/	/	/	/	7%
CCOc1ccccc1-n1c(SCC(=O)N2CCCc3ccccc32)nnc1-c1cccnc1	/	13µM*	-1%	1%	21	-2%
Cc1cc(N(C)C)c(C#N)c(N2CCCCC2)n1	-4	-6%	/	/	61	-5%[46.1 µM]
CC(=O)c1ccc(NC(=O)C(C)N2CCN(C/C=C/c3ccccc3)CC2)cc1 (stereo not given)	/	0%	/	5%	/	-14%
Cc1cc(C(=O)OCC(=O)c2ccc(Cl)c([N+](=O)[O-])c2)c2cccc(C)c2n1	/	13µM*	-18%	4%	18	-11%
CC(C)(C)NC(=O)C1CCN(c2ccc(S(=O)(=O)N3CCOCC3)cc2Cl)CC1	/	-3%	/	-5%	/	-10%
COc1cc(OC)cc(C(=O)NCCOc2ccccc2)c1	-4	7%	-12%	8%[38.3 µM]	0	-8%[46.1 µM]
Cc1n(CC(O)COCc2ccccc2)c2ccccc2[n+]1C (stereo not given)	8	2%	-6%	1%[38.3 µM]	-5	-2%[46.1 µM]
Cc1ccccc1NC(=O)CSc1nc2c(c(-c3ccco3)c1C#N)CCCC2	3	7%	-6%	?	-20	10µM*
Oc1ccc(C=Nc2ccc(N3CCOCC3)cc2)c(O)c1	5	-12%	-13%	24%[38.3 µM]	16	-18%[46.1 µM]
SMILES	IMPase inh	ALDH1A1 block	HPGD block	IMPase Li inh	PNC assembly inh	NPSR antag
c1c2c(cc3sc(N4CCCCC4)nc13)OCO2	8	22µM*	22µM*	-2%[38.3 µM]	2	-9%[46.1 µM]
CCOC(=O)c1c(C)[nH]c(C(=O)C(C)Cl)c1C (stereo not given)	/	22µM*	/	2%	/	-3%
Cc1ccc(C)c(N2CCN(C(=O)c3cc4ccccc4oc3=O)CC2)c1	-1	10%	-7%	-2%[38.3 µM]	30	-12%[46.1 µM]
O=C(O)CCC(=O)Nc1ccc(Br)cc1C(=O)c1ccccc1Cl	/	/	/	/	/	-24%
CCCCn1c(SCC(=O)OCC)nc2c1c(=O)[nH]c(=O)n2C	-9	13µM*	?	3%	-119*	20%
O=C(CSC1=NC(=O)C(Cc2ccccc2)C(=O)N1)Nc1ncccn1 (stereo not given)	10	0%	/	/	?	-4%[46.1 µM]
Nc1cc(=O)[nH]c(SCC(=O)N2CCCCC2)n1	/	-10%	/	-2%	/	-12%
COc1ccc(-n2c(N)c(-c3nc4ccccc4n3C)sc2=S)cc1	10	?	-29%	-1%[38.3 µM]	11	-14%[46.1 µM]
Cc1ccc(NC(=O)CSc2nc3ccccc3c(=O)n2Cc2cccs2)cc1	-6	4%	-17%	13µM*	-7	-25%[46.1 µM]
CCc1ccc2oc(-c3cc(N)cc(C)c3O)nc2c1	0	?	-5%	16%[38.3 µM]	-107*	-1%[46.1 µM]
Cc1ccc(-c2nnn(Cc3nc4ccccc4s3)n2)cc1	9	-1%	-9%	27%[38.3 µM]	-11	-20%[46.1 µM]
O=C(O)[C@@H](Br)[C@@H](Br)c1ccccc1[N+](=O)[O-]	/	3%[13.5 µM]	-3%	-3%	/	/
CCN(CCCNC(=O)C1c2ccccc2C(=O)N(CCOC)C1c1ccc(F)cc1)Cc1ccccc1 (stereo not given)	/	7%	/	6%	/	10µM*
Cc1ccc(-c2nnn(CC(=O)N(Cc3cccs3)C(C(=O)NC3CCCCC3)c3ccco3)n2)o1 (stereo not given)	8	1%	-7%	25%[38.3 µM]	-28	0%[46.1 µM]
CCOc1ccccc1CNC(=O)C1CCCN(c2nc3ccccc3o2)C1 (stereo not given)	5	?	-5%	14%[38.3 µM]	39	-8%[46.1 µM]
CC(=O)Nc1ccc(NC(=O)C(Cc2ccccc2)NC(=O)C2CCCCC2)cc1 (stereo not given)	2	-2%	-2%	-5%	-119*	6%
CCn1c(SCC(=O)Nc2cc(C)on2)nnc1-c1ccncc1	3	-6%	-6%	1%[38.3 µM]	33	-8%[46.1 µM]
COc1ccc(-n2cc(-c3ccccc3)[nH]c2=S)cc1	7	-4%	?	2%	-21	-7%[46.1 µM]
Nc1nccc(-c2cc(-c3ccc(Cl)cc3Cl)no2)n1	/	/	/	/	/	-6%
CCOC(=O)c1cnn(-c2nc(SC)nc3sc4c(c23)CCCC4)c1N	1	1.1µM*	-10%	32%[38.3 µM]	35	?
O=C(CSc1nc2ccccc2s1)Nc1ccc2c(c1)oc1ccccc12	/	25µM*	-14%	-11%	31	-3%
